Laboratory results from PubChem BioAssay (Tox21).
Records with an inconclusive call do not appear. A call without a number means that no potency is given here. A number with no mark means an inactive call. Calls of active or inactive are those of the source. Calls come from the whole dose curve; as a rule, active = well fitted cell-killing curve with a large enough effect in the repeat runs; inconclusive = weak or mixed curves, or effect the other way; inactive = flat fitted curve, though single readings scatter.

assay: qHTS assay to identify small molecule agonists of the constitutive androstane receptor (CAR) signaling pathway - cell viability counter screen (AID 1224836); details: HepG2-CYP2B6-hCAR viability, CellTiter-Fluor, 23 h, PK11195 added to every well; series mostly up to 92.4 µM; note: nearly all actives have a fitted effect of over 45% in size
From the text: U.S. Tox21 Program National Center for Advancing Translational Sciences [NCATS] NIH Chemical Genomics Center [NCGC] U.S. Environmental Protection Agency [EPA] National Institutes of Environmental Health Sciences [NIEHS] National Toxicology Program [NTP] U.S. Food and Drug Administration [FDA] Tox21 Assay Overview: The constitutive androstane receptor (CAR) is a nuclear receptor which regulates multiple drug metabolizing enzymes (DMEs) and transporters. Activating CAR will generally increase the transcription and subsequent translation of CYP2B6 and CYP3A4. These two DMEs represent about 50% of the drug metabolizing potential in the body. […] Recently, there have also been studies performed indicating CARs role in energy metabolism and cancer therapy. Therefore, inducing CARs activity could have a potential effect on diabetes and cancer. Identifying environmental toxins and compounds which modulate CAR, through the use of the Tox21 10K compound collection, will be an important step in determining the toxicity and potential therapeutic effects these factors will have on the human body. To differentiate true CAR agonists from cytotoxic substances, the assay is multiplexed with a cell viability assay.
Tox21 Assay Protocol Summary: A double-stable (hCAR and CYP2B6-2.2kb) transfected cell line, derived from human hepatoma (HepG2) cells, was utilized for the duration of the quantitative high-throughput screens. The HepG2-CYP2B6-hCAR cells were dispensed at 2500 cells/4 uL/well in 1536-well white solid bottom plates using a Multidrop Combi. After the assay plates were incubated at 37 C/5% CO2 for 4 hrs, 23 nL of compounds at 15 concentrations (from 5-48 columns) or positive control (from 1 to 4 columns) were transferred to the assay plates using a Pintool station. One uL of PK11195 (final concentration = 0.75 uM) was added, using a Flying Reagent Dispenser, inside each well. After a 23 hr incubation period at 37 C/5% CO2, 1 uL of CellTiter-Fluor reagent was added into each well of the assay plates using a Flying Reagent Dispenser. The fluorescence intensity in the plates was then measured using a ViewLux plate reader.

| Structure (SMILES) | Potency | viability change, negative = cytotoxic |
| --- | --- | --- |
| NCC1CCCC(CN)C1 (stereo not given) | inactive | – |
| O=C(CCCN1CCC(O)(c2ccc(Br)cc2)CC1)c1ccc(F)cc1 | inactive | – |
| O=C(O)Cc1ccc(-c2ccccc2)cc1 | inactive | – |
| Nc1ccc(Cl)cc1[N+](=O)[O-] | inactive | – |
| CCCOC(=O)c1ccc(C(=O)OCCC)nc1 | inactive | – |
| Cc1ccc(S)cc1 | inactive | – |
| CC#N | inactive | – |
| Cc1nc2ccccc2s1 | inactive | – |
| O=C1OCCN1/N=C/c1ccc([N+](=O)[O-])o1 | inactive | – |
| CO[C@H]1O[C@H](CO)[C@@H](O)[C@H](O)[C@H]1O | inactive | – |
| CCCCC1C(=O)N(c2ccccc2)N(c2ccc(O)cc2)C1=O (stereo not given) | inactive | – |
| N#C/C(=C1\SCC(c2ccccc2Cl)S1)n1ccnc1 (stereo not given) | inactive | – |
| CCN(Cc1cccc(S(=O)(=O)O)c1)c1ccc(C(=C2C=CC(=[N+](CC)Cc3cccc(S(=O)(=O)[O-])c3)C=C2)c2ccccc2)cc1 | inactive | – |
| O=C(O)c1ccc(CO)o1 | inactive | – |
| Nc1ccc(S(=O)(=O)O)cc1 | inactive | – |
| CCCCC/C(=C\c1ccccc1)CO | inactive | – |
| CC(C)C(OC(=O)c1ccccc1)C(C)(C)COC(=O)c1ccccc1 (stereo not given) | inactive | – |
| Cc1nc2ccccn2c(=O)c1CCN1CCC(C(=O)c2ccc(F)cc2)CC1 | inactive | – |
| NC(=O)Nc1ccc(Cl)cc1 | inactive | – |
| C(=C\c1ccccc1)/CN1CCN(C(c2ccccc2)c2ccccc2)CC1 | inactive | – |

| Structure (SMILES) | Potency | viability change, negative = cytotoxic |
| --- | --- | --- |
| CC(C)CCCCCCOC(=O)CCCCC(=O)OCCCCCCC(C)C | inactive | – |
| c1cc[c]([Bi]([c]2ccccc2)[c]2ccccc2)cc1 | inactive | – |
| Cc1cc(OI)c(C(C)C)cc1-c1cc(C(C)C)c(OI)cc1C | inactive | – |
| CCCCCCCC/C=C\CCCCCCCC(=O)OC(CO)CO | inactive | – |
| CSc1ccc(Oc2ccc(S(N)(=O)=O)cc2CN(C)C)cc1C | inactive | – |
| CCCCC(CC)COC(=O)COc1ccc(Cl)cc1C (stereo not given) | inactive | – |
| O=Cc1c(Cl)cccc1Cl | inactive | – |
| C=CC(C)(O)CCCC(C)CCCC(C)CCCC(C)C (stereo not given) | inactive | – |
| CCOC(=O)/C=C/C(=O)O | inactive | – |
| Nc1nccs1 | inactive | – |
| CC1(C)C2=CCCC(C)(C)[C@]23CC[C@H]1C3 | inactive | – |
| CCn1nc(C)c2c1C(=O)NCC(c1ccc(O)cc1)=N2 | inactive | – |
| O=C1NCCN1 | inactive | – |
| CCCCC(=O)O[C@]1(C(=O)CO)CC[C@H]2[C@@H]3CCC4=CC(=O)CC[C@]4(C)[C@H]3[C@@H](O)C[C@@]21C | inactive | – |
| CCCC1C(CC)=CC(CC)=CN1c1ccccc1 (stereo not given) | inactive | – |
| CC1CN(c2cc3c(cc2F)c(=O)c(C(=O)O)cn3-c2ccc(F)cc2F)CCN1 (stereo not given) | – | -1.43% [at 8.39 µM] |
| OC(CCCN1CCCCC1)(c1ccccc1)c1ccccc1 | inactive | – |
| OCCSc1ccccc1 | inactive | – |
| C=C(C)C(=O)OCCOC(=O)CC(C)=O | inactive | – |
| CC(=O)Nc1ccccc1C | inactive | – |
